For one compound, Potency and outcome results are on record in PubChem BioAssay (NCATS).

Records with an inconclusive call do not appear. Activity calls are given as the source filed them. Calls come from the whole dose curve; as a rule, active = well fitted curve in the direction sought with a large enough effect; inconclusive = small, poorly fitted or top-dose-only effect, or another doubt; inactive = no such curve, though single readings can be large; an effect the other way counts as inactive or inconclusive.

A short description of assay [1]: A2780 Cisplatin Sensitive Ovarian Cancer Cell Toxicity qHTS against the NCATS CANVASS Library (AID 1347353). Note: potency is the fitted concentration of half-maximal effect; nearly all actives have a fitted effect of over 60% in size. The note with it: A2780 ovarian cancer viability, ATPLite luminescence, 72 h. In outline:
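750 cells/well, 4 h settle; 11-pt cpd titration; 72 h, 37 °C, 5% CO2; ATPLite 10 min RT; luminescence read.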
A general note: In qHTS, concentration-response curves come from the screen itself.

Assay [2] in a line: UWB1.289-WTBRCA1 Cancer Cell Toxicity qHTS against the NCATS CANVASS Library (AID 1347354). Note: potency is the fitted concentration of half-maximal effect. The note with it: UWB1.289-WTBRCA1 viability, CellTiter-Glo luminescence, 72 h. A digest of the protocol: (§1)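 1000 cells/well, 4 h pre-incubation 37 °C/5% CO2; 11-pnt titration; 72 h; CellTiter-Glo 15 min RT, luminescence.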
The nature of assay [3]: HEK-293 Cancer Cell Toxicity qHTS against the NCATS CANVASS Library (AID 1347355). Note: potency is the fitted concentration of half-maximal effect; nearly all actives have a fitted effect of over 65% in size. Particulars: HEK-293 viability, CellTiter-Glo luminescence, 72 h. A digest of the protocol: as §1
Assay [4] deals with Luciferin 4-monooxygenase (Photinus pyralis) (UniProt P08659). In words: Firefly luciferase counterscreen qHTS: Assay Interference Panel against the NCATS CANVASS Library (AID 1347363). Particulars: purified firefly luciferase, luminescence inhibition, 5 min; series mostly up to 57.5 µM. In outline: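 Luminescence inhibition readout: compounds (11-point qHTS) sat 15 min at room temperature with substrate mix (0.013 mM luciferin and ATP), then firefly luciferase was added and signal read 5 min later.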
In general terms: The purpose of a counterscreen is to sort out artefacts and off-target activity.

The nature of assay [5]: KB-8-5-11 Cancer Cell Toxicity qHTS against the NCATS CANVASS Library (AID 1347364). Note: potency is the fitted concentration of half-maximal effect; nearly all actives have a fitted effect of over 75% in size. The note with it: KB-8-5-11 MDR cells viability, CellTiter-Glo, 72 h. From the text: Natural products and their derivatives continue to be wellsprings of nascent therapeutic potential. However, many laboratories have limited resources for biological evaluation, leaving their previously isolated or synthesized compounds largely or completely untested. To address this issue, the Canvass library of natural products was assembled (https://tripod.nih.gov/canvass), in collaboration with academic and industry researchers, for quantitative high-throughput screening (qHTS) across a diverse set of cell-based and biochemical assays. The pure (>85% purity by liquid chromatography/mass spectrometry [LC/MS]) Canvass library of 346 natural products were submitted by 45 academic laboratories and companies around the world. We collected pure natural products to circumvent deconvolution and structure elucidation due to time and resource limitations. The library was formatted into 1536-well plates and evaluated in 50 qHTS (in an 11-pnt concentration series) bioassays with broad scope of disease-relevant mechanisms. The resulting data set from 50 different assays was then systematically analyzed to identify overall trends and specific natural products with interesting biological activities. […]
Cancer Cell Toxicity qHTS protocol 1. […] Luminescence signal was acquired via the ViewLux plate reader (PerkinElmer) using a clear emission filter, 1 sec exposure, and 1x binning settings.

Assay [6] is described as follows: KB-3-1 Cancer Cell Toxicity qHTS against the NCATS CANVASS Library (AID 1347366). Note: potency is the fitted concentration of half-maximal effect; nearly all actives have a fitted effect of over 75% in size. Particulars: KB-3-1 viability, CellTiter-Glo luminescence, 72 h. A digest of the protocol: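 CellTiter-Glo luminescence measured viability after 72 h at 37C. KB-3-1 cells were seeded at 500 per well in DMEM/10% FBS.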
Assay [7] can be described thus: qHTS for ATAD5 Agonist screened against the NCATS CANVASS Library (AID 1347367).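 Note: luciferase reporter driven by ATAD5 which rises upon DNA damage.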 The note with it: HEK293T ATAD5-luciferase reporter, luminescence, 16 h; series mostly up to 46.1 µM. A digest of the protocol:
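Genotoxicity via ATAD5-luciferase luminescence after 16 h compound exposure (11-point series) at 37C in HEK293T-ATAD5 cells. CellTiter-Fluor viability read precedes the luminescence read; MMS serves as positive control.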

The nature of assay [8]: qHTS for ATAD5 Antagonist screened against the NCATS CANVASS Library (AID 1347370). Note: potency is the fitted concentration of half-maximal effect; nearly all actives have a fitted effect of over 65% in size. The note with it: HEK293T-ATAD5-luc, 5-FUrd stimulated, luminescence, 16 h. From the text: (§2) Natural products and their derivatives continue to be wellsprings of nascent therapeutic potential. However, many laboratories have limited resources for biological evaluation, leaving their previously isolated or synthesized compounds largely or completely untested. To address this issue, the Canvass library of natural products was assembled (https://tripod.nih.gov/canvass), in collaboration with academic and industry researchers, for quantitative high-throughput screening (qHTS) across a diverse set of cell-based and biochemical assays. […] The library was formatted into 1536-well plates and evaluated in 50 qHTS (in an 11-pnt concentration series) bioassays with broad scope of disease-relevant mechanisms. The resulting data set from 50 different assays was then systematically analyzed to identify overall trends and specific natural products with interesting biological activities. […] Luminescence intensity is proportional to ATAD5 expression. […]
ATAD5 Agonist assay protocol: 1. […] A first readout of fluorescence signal was acquired via the ViewLux (PerkinElmer) plate reader using filter sets for AFC (380-400nmEx/505Em) and 1 second exposure setting. […] 8.#A second readout of luminescence signal was acquired via the ViewLux plate reader using a clear emission filter, 10 second exposure setting.

Assay [9] concerns the target Nuclear receptor subfamily 1 group I member 3 (Homo sapiens) (UniProt Q14994). The assay is described as follows: qHTS for Constitutive Androstane Receptor (CAR) Agonist screened against the NCATS CANVASS Library (AID 1347373).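 Note: every well also contained 1.5 µM PK11195 alongside the test compound.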 The note with it: HepG2-hCAR-CYP2B6 luciferase reporter, ONE-Glo luminescence; series mostly up to 46.1 µM. A digest of the protocol: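 Luciferase read-out (ONE-Glo, 30 min RT) of CYP2B6-2.2kb promoter activity in double-stable HepG2-hCAR cells after 24hr compound exposure with 1.5uM PK11195 present; viability measured first by CellTiter-Fluor.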

A short description of assay [10]: 10-beta competent E. coli microbial cell viability qHTS against the NCATS CANVASS Library (AID 1347376). Particulars: E. coli 10-beta viability, BacTiter-Glo ATP luminescence, overnight; series mostly up to 46.1 µM.
Text: as §2, with “The BacTiter-Glo microbial cell viability assay” for “Luminescence intensity”, “a homogeneous method for determining the number of viable bacterial cells in culture based on quantitation of the ATP present. […] The homogeneous assay procedure involves adding a single reagent (BacTiter-GloTM Reagent) directly” for “proportional”, “bacterial cells in medium and measuring luminescence.” for “ATAD5 expression.”

Luciferin 4-monooxygenase (Photinus pyralis), sequence (P08659 whole entry, looked up): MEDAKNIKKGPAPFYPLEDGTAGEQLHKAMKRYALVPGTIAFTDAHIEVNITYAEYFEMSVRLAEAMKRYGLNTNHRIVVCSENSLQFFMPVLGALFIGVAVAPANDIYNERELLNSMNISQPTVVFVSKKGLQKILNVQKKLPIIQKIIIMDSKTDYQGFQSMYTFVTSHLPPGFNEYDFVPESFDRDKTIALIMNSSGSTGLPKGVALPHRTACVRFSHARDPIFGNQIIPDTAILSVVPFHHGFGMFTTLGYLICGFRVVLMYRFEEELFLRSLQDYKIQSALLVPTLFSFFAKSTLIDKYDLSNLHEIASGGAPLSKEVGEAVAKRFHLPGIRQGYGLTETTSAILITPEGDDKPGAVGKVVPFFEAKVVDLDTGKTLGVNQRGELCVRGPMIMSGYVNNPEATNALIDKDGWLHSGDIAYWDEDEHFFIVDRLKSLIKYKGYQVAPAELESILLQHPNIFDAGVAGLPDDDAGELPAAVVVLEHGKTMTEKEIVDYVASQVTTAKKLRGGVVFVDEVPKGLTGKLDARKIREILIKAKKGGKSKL
Nuclear receptor subfamily 1 group I member 3 (Homo sapiens), sequence (Q14994 whole entry, looked up): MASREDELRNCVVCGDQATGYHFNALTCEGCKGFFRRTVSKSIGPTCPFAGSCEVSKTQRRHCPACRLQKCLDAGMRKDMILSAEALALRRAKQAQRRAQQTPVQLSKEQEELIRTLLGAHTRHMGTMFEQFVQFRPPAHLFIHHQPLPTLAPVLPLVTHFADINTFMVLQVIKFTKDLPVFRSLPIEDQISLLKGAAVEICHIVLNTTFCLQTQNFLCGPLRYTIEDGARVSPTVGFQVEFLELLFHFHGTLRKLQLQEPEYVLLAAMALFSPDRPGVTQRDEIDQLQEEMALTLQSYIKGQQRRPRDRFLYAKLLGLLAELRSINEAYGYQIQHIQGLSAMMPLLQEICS

Regarding `CC(C)CC(=O)c1c(O)cc2c(c1O)C(CC(C)C)C1=C(O2)C(C)(C)C(=O)C(C)(C)C1=O` (stereo not given), the Potency was 16.6 µM (active) in assay [1]; 18.8 µM (active) in assay [2]; 20.9 µM (active) in assay [3]; 16.6 µM (active) in assay [5]; 26.4 µM (active) in [6]; 20.9 µM (active) in assay [8]. The call in assay [4], in assay [7], in assay [9] and in [10] was inactive.
